Screening data as filed in PubChem.
LYPLA1 inh = counter-screen for PME1 inhibitors: inhibitors of human LYPLA1. recombinant LYPLA1, FP-Rh probe fluorescence polarization. inhibition, % at 5.9 µM. 320,000 compounds, 0.16% hits. AID 2174;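 active = inhibition above the mean of all tested compounds plus 3 SD, set per campaign, cut at about 14% in these data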;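 note: inhibitors block serine hydrolase probe labeling of LYPLA1 so polarization falls; 0% = enzyme with DMSO and 100% = wells lacking LYPLA1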
PME-1 primary = PME-1 (human) inhibition | 320,000 compounds, 0.53% hits | recombinant PME-1, FP-Rh probe fluorescence polarization | Q9Y570 | inhibition, % at 5.9 µM;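 active = inhibition above the campaign mean of all compounds plus 3 SD, cut at about 26% in these data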;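 note: competitive labeling of PME-1 active site by serine hydrolase directed probe; 0% = PME-1 with DMSO and 100% = wells lacking PME-1 enzyme; inhibitors block probe labeling so polarization falls and inhibition rises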
Target sequence (Q9Y570 whole entry, looked up): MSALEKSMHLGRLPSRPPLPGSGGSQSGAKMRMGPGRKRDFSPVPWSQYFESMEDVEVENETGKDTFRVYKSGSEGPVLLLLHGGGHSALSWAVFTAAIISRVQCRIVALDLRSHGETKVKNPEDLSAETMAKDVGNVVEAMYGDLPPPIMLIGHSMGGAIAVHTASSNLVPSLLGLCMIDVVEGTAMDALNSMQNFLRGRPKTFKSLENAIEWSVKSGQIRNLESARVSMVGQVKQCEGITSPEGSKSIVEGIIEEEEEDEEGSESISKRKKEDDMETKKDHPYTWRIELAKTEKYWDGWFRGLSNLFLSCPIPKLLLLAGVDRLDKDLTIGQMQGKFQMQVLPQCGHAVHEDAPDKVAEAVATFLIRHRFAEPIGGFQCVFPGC
GSTO1 inh = GSTO1 inhibition, counter-screen for RBBP9 inhibitors | recombinant GSTO1, activity-based probe fluorescence polarization | P78417 | inhibition, % at 5.96 µM | AID 1974 | 300,000 compounds, 1.1% hits;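 active = inhibition above the campaign mean inhibition plus 3 SD, cut at about 35% in these data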;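 note: 0% = GSTO1-1 with DMSO and 100% = wells lacking GSTO1-1 enzyme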
PAD4 FP inh = blocks human protein arginine deiminase 4. Q9UM07. recombinant PAD4, RCA probe fluorescence polarization. inhibition, % at 6.36 µM. 330,000 compounds, 0.41% hits. AID 485272;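 active = percent inhibition above a cutoff equal to the mean of all tested compounds plus 3 SD, cut at about 15% in these data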;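 note: 0% = PAD4 with RCA probe and DMSO and 100% = probe without PAD4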
LYPLA2 inh = counter-screen for PME1 inhibitors: inhibitors of human LYPLA2; inhibition, % at 5.9 µM; 320,000 compounds, 0.38% hits; recombinant LYPLA2, FP-Rh probe fluorescence polarization; AID 2177;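 active = inhibition above the screen-wide mean plus 3 SD, limit set per campaign, cut at about 26% in these data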;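 note: 0% = LYPLA2 with DMSO and 100% = wells lacking LYPLA2 enzyme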
Target sequence (O95372 whole entry, looked up): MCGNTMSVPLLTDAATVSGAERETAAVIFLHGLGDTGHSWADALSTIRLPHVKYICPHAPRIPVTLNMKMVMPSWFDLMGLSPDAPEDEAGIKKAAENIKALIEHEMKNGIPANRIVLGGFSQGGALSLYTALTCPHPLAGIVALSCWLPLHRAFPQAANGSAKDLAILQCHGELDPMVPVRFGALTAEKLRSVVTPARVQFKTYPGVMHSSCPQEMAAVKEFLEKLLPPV
Fam108B inh = counter-screen for RBBP9 inhibitors: inhibitors of mouse Fam108B. recombinant Fam108B, FP-Rh probe fluorescence polarization. AID 1947. 300,000 compounds, 0.33% hits. inhibition, % at 9.51 µM;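 active = inhibition above the screen mean inhibition plus 3 SD, computed separately per campaign, cut at about 18% in these data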;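 note: inhibitors lower polarization as less probe binds the enzyme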
GSTO1 confirm = confirmation of human GSTO1 inhibitors | 2,400 compounds, 54% hits | shares compounds with GSTO1 inh | recombinant GSTO1, probe fluorescence polarization | AID 2176 | inhibition, % at 5.96 µM;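 active = inhibition above the primary screen's cutoff, its mean inhibition plus 3 SD, cut at about 35% in these data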;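 note: loss of polarization as inhibitors block binding of rhodamine sulfonate ester activity probe; 0% = GSTO1 with DMSO and 100% = wells lacking GSTO1 enzyme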
LYPLA1 confirm = LYPLA1 (human) inhibition, confirmation counter-screen | inhibition, % at 5.9 µM | AID 2233 | 480 compounds, 69% hits | recombinant LYPLA1, FP-Rh probe fluorescence polarization | shares compounds with LYPLA1 inh;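 active = mean inhibition across replicates above the hit cutoff set in the primary screen, cut at about 15% in these data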;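 note: loss of FP-Rh probe labeling of LYPLA1 seen as lower polarization; 0% = LYPLA1 with DMSO and 100% = wells lacking LYPLA1 enzyme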
LYPLA2 conf = counter-screen for PME1 inhibitors: confirmation of human LYPLA2 inhibitors; shares compounds with LYPLA2 inh; recombinant LYPLA2, FP-Rh probe fluorescence polarization; inhibition, % at 5.9 µM; 1,100 compounds, 72% hits; AID 2232;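 active = mean inhibition across replicates above the hit cutoff set in the primary screen, cut at about 26% in these data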;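 note: blocked labeling of the enzyme by serine hydrolase FP-Rh probe lowers polarization; 0% = enzyme with DMSO and 100% = wells lacking LYPLA2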
PAD4 FP conf = PAD4 (human) inhibition, confirmed | shares compounds with PAD4 FP inh | inhibition, % at 6.36 µM | recombinant PAD4, RCA probe fluorescence polarization | 1,200 compounds, 28% hits;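 active = mean inhibition across replicates above the hit cutoff set by the earlier primary screen, cut at about 15% in these data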;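 note: inhibitors block active-site labeling by the probe so polarization falls; 0% = PAD4 with probe and DMSO and 100% = probe without PAD4 enzyme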
* hit, by the source's call; / = no result shown. Hits are enriched below; roughly 1.8% of the tested compounds scored in any of these assays.

SMILES	LYPLA1 inh	PME-1 primary	GSTO1 inh	PAD4 FP inh	LYPLA2 inh	Fam108B inh	PAD4 FP conf	others
CCOP(=O)(Cc1cc(C(=O)CC)c(C)o1)OCC	0.2	3.5	0.8	1.8	-5.5	-2.8	/
CCCCn1c(NS(=O)(=O)c2ccc(C)cc2)c(C(=O)OCC)c2nc3ccccc3nc21	3.4	5.4	82.2*	66.2*	8.8	2.6	-2.6
CC(C)COC(=O)c1ccccc1C(=O)OCC(C)C	0.9	1.8	2.1	-0.1	0.9	0.5	/
COCCCn1c(N)c(C(=O)NCCC(C)C)c2nc3ccccc3nc21	-6.0	7.3	38.9*	-10.3	-8.9	2.0	/	GSTO1 confirm=64.1*
CCOC(=O)c1c(C=O)c2ccccc2n1Cc1ccccc1F	-3.5	1.9	-1.2	1.2	3.5	3.8	/
NP(=O)(OCCCCc1ccccc1)Oc1ccccc1Cl (configuration not stated)	19.2*	41.4*	5.7	6.2	25.1	-3.1	/	LYPLA1 confirm=9.0
CC(C)CCOC(=O)c1c(N)n(CC2CCCO2)c2nc3ccccc3nc12 (configuration not stated)	-1.9	3.0	53.2*	1.0	4.3	0.0	/	GSTO1 confirm=-1.8
CCOc1cccc(OCC)c2c(C)[n+](CC3CCCO3)c(C)c1-2 (configuration not stated)	3.3	4.8	28.6	14.8*	-1.6	4.6	-5.7
CCN(CC)C(=O)c1ccc(NC(=O)COc2ccc(-c3nn(C)c(=O)c4ccccc34)cc2)cc1	12.5	-0.4	-12.6	-6.8	31.7*	3.0	/	LYPLA2 conf=31.4*
COc1cc2c(cc1O)C[C@H]1NCCc3cc4c(c-2c31)OCO4	-4.0	-5.3	54.6*	2.5	-6.0	8.8	/	GSTO1 confirm=20.7
CCN(CC)c1ccc(N=Cc2c(O)n(-c3ccccc3C)c(=O)[nH]c2=O)cc1	-2.0	6.4	27.9	11.3	-0.9	-3.3	/
O=C(NC1CCCCC1)Oc1cc2oc(=O)sc2cc1Cl	4.3	-0.3	54.6*	2.2	0.3	5.5	/	GSTO1 confirm=12.6
Cc1ccc(Cn2nnnc2CN2CCC(n3nnc4cc(C)ccc43)CC2)cc1	-0.7	-7.1	0.1	-4.0	26.6*	-2.0	/	LYPLA2 conf=24.1
CCN(CC)c1ccc(N=Cc2c(O)n(-c3ccccc3)c(=O)[nH]c2=O)cc1	1.4	-0.3	42.3*	18.2*	0.7	-0.2	4.3	GSTO1 confirm=8.0
CCN1/C(=C\C=C\C2=[N+](CC)c3ccccc3C2(C)C)C(C)(C)c2ccccc21	-160.4	-243.1	-351.7	145.3*	-339.0	-372.6	100.6*
COc1ccccc1/C=N/N=C(/N)N[N+](=O)[O-]	-1.3	-3.9	1.1	15.6*	2.1	2.4	5.4
Cc1nn(Cc2c(Cl)cccc2Cl)c(Cl)c1C(=O)O	-2.7	5.0	0.2	-2.2	-4.2	-0.9	/
COc1cc(C(O)CNC(C)C)cc(F)c1OC (configuration not stated)	2.4	4.9	2.5	3.1	-0.9	-2.1	/
CC(=NCCN1CCOCC1)c1c(O)n(Cc2ccccc2)c(=O)[nH]c1=O	-2.3	5.3	-1.7	-0.5	-1.7	-2.2	/
CC(C)[C@H]1C(=O)N2CCC[C@H]2[C@]2(O)O[C@](NC(=O)[C@@H]3C=C4c5cccc6[nH]cc(c56)C[C@H]4N(C)C3)(C(C)C)C(=O)N12	1.7	9.3	59.0*	28.9*	5.7	16.6	2.0	GSTO1 confirm=4.7
Nc1c(C(=O)NCc2ccco2)c2nc3ccccc3nc2n1Cc1ccc(F)cc1	0.2	0.4	71.1*	-5.1	2.3	-0.6	/	GSTO1 confirm=1.8
COc1c2c(cc3c1OCO3)CCN(C)C2	-0.2	-3.7	6.6	-0.1	1.3	-1.2	/
C=CCn1c(O)c(C(C)=Nc2ccc(N(C)C)cc2)c(=O)[nH]c1=O	-4.3	-1.5	29.8	11.0	-1.7	-0.8	/
COCC(C)OC(=O)c1c(N)n(Cc2ccco2)c2nc3ccccc3nc12 (configuration not stated)	-3.1	-1.2	58.5*	-10.7	1.4	-0.5	/	GSTO1 confirm=18.2
COC(=O)C1=C(c2ccc(C(C)=O)cc2)C[C@@H]2CC[C@H]1N2C(=O)NC1CC1	0.7	2.2	/	1.9	-0.6	/	/
SMILES	LYPLA1 inh	PME-1 primary	GSTO1 inh	PAD4 FP inh	LYPLA2 inh	Fam108B inh	PAD4 FP conf	others
CCCCCCn1c(N)c(C(=O)NCCN2CCOCC2)c2nc3ccccc3nc21	-2.7	4.3	4.9	-2.4	-9.9	-0.7	/
O=C(O)c1ccc(NC(=O)N2C[C@H]3C[C@@H](C2)c2cccc(=O)n2C3)cc1	-0.2	-1.4	-2.1	-1.9	3.5	5.6	/
Oc1c(Cl)c(Cl)c(Cl)c(Cl)c1Cl	9.2	18.7	-16.9	0.4	28.1*	-3.3	/	LYPLA2 conf=34.3*
CC(C)CCn1c(N)c(C(=O)OCC2CCCO2)c2nc3ccccc3nc21 (configuration not stated)	1.1	5.7	88.0*	72.3*	5.2	2.5	-21.2	GSTO1 confirm=6.1
COC(=O)C1=C(c2ccc(C(C)=O)cc2)C[C@@H]2CC[C@H]1N2C(=O)N1CCC(C)CC1	1.7	0.0	/	-3.4	-1.1	/	/
COc1cc2c(cc1OC)-c1c3c(cc4c1[C@@H](C2)N(C)CC4)OCO3	0.4	0.0	78.6*	56.9*	-0.8	3.4	-9.0	GSTO1 confirm=69.8*
COC(=O)C1=C(c2ccc(OC(F)(F)F)cc2)C[C@@H]2CC[C@H]1N2C(=O)NCc1cc(C)oc1C(F)(F)F	3.4	-5.8	/	-2.0	2.4	/	/
O=C(Nc1nccs1)C(Cl)(Cl)Cl	7.0	-5.3	0.5	-7.8	7.4	5.5	/
COC(=O)C(Cc1ccc(N(CCCl)CCCl)cc1)N=Cc1ccccc1O (configuration not stated)	2.0	0.9	6.0	2.8	9.1	1.6	/
CN(C)c1ccc(/C=C/C=C/c2sc3ccccc3[n+]2C)cc1	-22.8	-39.7	-7.8	-6.7	-42.7	-14.7	/
Cc1ncc(CN2CCCC(C(=O)c3ccc(C(C)(C)C)cc3)C2)s1 (configuration not stated)	-1.5	3.3	0.9	-3.2	3.8	2.3	/
O=C1COc2ccc(C(=O)COC(=O)Cc3ccccc3)cc2N1	1.2	-7.5	-2.0	1.1	9.2	-0.8	/
CC(=NCCc1c[nH]c2ccccc12)c1c(O)n(Cc2ccccc2)c(=O)[nH]c1=O	-2.2	5.1	-6.5	1.3	30.8*	-1.9	/	LYPLA2 conf=27.4*
CCCCn1c(N)c(C(=O)OCC2CCCO2)c2nc3ccccc3nc21 (configuration not stated)	-1.9	4.5	81.3*	69.4*	-4.0	10.0	-10.3	GSTO1 confirm=6.4
